Laboratory results from PubChem BioAssay.
Activity calls are given as the source filed them.

Experiments:
[1] = binders of probe aFSTL3 on microarray, primary screen, stem cell growth factor project, biochemical, small-molecule microarray, fluorescence 635/667 (AID 1064); conditions: higher = more signal;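 further: measures binding of the biotinylated anti-FSTL3 antibody to printed compounds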
[2] = binders from COS7 lysate, DM2A8 probe, primary screen, torsin A project, cell lysate, small-molecule microarray, fluorescence 635/667 (AID 1065); conditions: higher = more signal, COS7 lysate expressing mutant human TOR1A
[3] = binders of probe aFGF2 on microarray, primary screen, stem cell growth factor project, biochemical, small-molecule microarray, fluorescence 635/667 (AID 1067); conditions: higher = more signal;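 further: measures binding of biotinylated aFGF2 protein to printed compounds on slides; z-score merges feature fluorescence and signal-to-noise across triplicate slides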
[4] = binders of probe aFGF10 on microarray, primary screen, stem cell growth factor project, biochemical, small-molecule microarray, fluorescence 635/667 (AID 1071); conditions: higher = more signal;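 further: score merges 667 nm spot intensity and signal to noise from triplicate slides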
[5] = biological target: Neurogenic locus notch homolog protein 2 (Homo sapiens) (UniProt Q04721); assay: Notch2 binders on small-molecule microarrays, primary screen, biochemical, small-molecule microarray, 635 nm fluorescence, stem cell growth factors (AID 1073); conditions: Notch2 binding, higher = more signal
Sequence of Neurogenic locus notch homolog protein 2 (Homo sapiens) (Q04721 whole entry, looked up, canonical isoform): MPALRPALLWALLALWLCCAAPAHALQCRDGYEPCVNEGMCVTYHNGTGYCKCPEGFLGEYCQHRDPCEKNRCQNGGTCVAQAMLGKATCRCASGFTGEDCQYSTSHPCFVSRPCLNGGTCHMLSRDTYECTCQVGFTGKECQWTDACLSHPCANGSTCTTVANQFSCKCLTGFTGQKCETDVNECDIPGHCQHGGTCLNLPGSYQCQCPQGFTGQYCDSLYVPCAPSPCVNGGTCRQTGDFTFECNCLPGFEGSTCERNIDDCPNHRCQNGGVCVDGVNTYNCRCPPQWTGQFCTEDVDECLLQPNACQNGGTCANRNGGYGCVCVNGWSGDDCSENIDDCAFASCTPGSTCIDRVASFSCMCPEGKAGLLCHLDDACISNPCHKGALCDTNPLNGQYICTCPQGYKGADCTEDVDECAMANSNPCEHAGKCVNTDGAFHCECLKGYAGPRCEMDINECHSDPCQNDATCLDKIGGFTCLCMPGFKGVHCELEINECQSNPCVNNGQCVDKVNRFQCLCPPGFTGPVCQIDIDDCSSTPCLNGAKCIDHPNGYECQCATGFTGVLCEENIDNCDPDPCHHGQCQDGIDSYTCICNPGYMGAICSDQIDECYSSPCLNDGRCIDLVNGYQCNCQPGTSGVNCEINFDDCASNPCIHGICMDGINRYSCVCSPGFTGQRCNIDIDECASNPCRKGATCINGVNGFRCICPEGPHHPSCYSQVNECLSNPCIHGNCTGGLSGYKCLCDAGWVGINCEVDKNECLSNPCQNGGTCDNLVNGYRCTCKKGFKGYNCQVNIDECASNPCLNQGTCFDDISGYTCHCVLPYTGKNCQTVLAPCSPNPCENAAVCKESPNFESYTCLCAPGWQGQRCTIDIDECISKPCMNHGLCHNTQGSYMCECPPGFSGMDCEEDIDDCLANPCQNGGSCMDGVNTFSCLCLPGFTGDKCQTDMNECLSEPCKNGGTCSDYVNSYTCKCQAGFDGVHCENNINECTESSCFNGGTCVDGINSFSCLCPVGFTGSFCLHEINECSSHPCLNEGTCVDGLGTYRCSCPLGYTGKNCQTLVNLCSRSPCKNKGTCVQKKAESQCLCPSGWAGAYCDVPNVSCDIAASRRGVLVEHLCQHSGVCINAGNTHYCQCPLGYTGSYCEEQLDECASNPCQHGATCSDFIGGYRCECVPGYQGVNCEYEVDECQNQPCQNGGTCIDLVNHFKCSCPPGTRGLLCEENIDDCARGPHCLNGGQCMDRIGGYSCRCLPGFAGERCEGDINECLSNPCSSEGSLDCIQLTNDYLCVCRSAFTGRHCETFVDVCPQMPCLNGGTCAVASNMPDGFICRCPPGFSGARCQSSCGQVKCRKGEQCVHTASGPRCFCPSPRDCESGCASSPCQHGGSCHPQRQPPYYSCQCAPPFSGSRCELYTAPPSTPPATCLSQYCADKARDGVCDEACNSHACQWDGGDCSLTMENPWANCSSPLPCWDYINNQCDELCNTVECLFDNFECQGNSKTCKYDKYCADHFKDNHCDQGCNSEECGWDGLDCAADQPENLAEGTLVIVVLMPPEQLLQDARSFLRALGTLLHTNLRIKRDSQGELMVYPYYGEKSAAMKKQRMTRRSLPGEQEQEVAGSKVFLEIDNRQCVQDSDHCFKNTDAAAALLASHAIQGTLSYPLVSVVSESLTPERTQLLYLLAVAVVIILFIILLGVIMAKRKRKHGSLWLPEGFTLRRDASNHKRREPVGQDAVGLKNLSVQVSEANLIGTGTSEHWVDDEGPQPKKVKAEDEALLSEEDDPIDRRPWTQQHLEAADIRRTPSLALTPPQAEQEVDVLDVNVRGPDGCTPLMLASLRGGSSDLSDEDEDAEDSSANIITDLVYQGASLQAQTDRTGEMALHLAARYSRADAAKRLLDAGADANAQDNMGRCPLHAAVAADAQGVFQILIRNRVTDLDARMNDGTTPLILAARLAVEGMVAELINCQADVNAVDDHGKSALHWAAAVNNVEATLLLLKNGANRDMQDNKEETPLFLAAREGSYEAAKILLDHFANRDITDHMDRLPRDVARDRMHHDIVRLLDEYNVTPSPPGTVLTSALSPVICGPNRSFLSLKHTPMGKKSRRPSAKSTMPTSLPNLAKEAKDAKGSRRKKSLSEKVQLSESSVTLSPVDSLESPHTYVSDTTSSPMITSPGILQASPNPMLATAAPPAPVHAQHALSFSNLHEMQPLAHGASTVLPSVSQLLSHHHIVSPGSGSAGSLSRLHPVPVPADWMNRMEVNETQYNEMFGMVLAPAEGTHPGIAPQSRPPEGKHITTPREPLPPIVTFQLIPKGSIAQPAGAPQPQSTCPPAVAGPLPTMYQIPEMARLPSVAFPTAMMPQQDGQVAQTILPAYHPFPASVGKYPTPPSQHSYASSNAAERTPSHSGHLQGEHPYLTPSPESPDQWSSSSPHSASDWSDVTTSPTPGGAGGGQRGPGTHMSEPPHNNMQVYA

[6] = biological target: Pro-neuregulin-1, membrane-bound isoform (Homo sapiens) (UniProt Q02297); assay: NRG1 binders on small-molecule microarrays, primary screen, psychiatric disease protein project, biochemical, small-molecule microarray, fluorescence 635/667 (AID 1075); conditions: NRG1 binding, 635 nm fluorescence, higher = more signal;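 further: score combines 667 nm spot fluorescence with signal to noise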
[7] = tested on: Neuregulin-1 EGF-like domain; assay: binders of neuregulin-1 EGF-like domain, primary screen, biochemical, small-molecule microarray, 635 nm fluorescence (AID 1081); conditions: small-molecule microarray binding, higher = more signal;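 further: binding of the protein to compounds printed on small-molecule microarray slides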
[8] = FRG1 promoter luciferase signal modulators, primary screen, FRG1 inhibition for FSHD, cell-based, C2C12 myotubes, firefly/Renilla luciferase, luminescence (AID 1084); conditions: higher = more signal, called active from +8 up or from −8 down
[9] = binders of probe aFST on microarray, primary screen, stem cell growth factor project, biochemical, small-molecule microarray, fluorescence 635/667 (AID 1086); conditions: higher = more signal;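 further: score merges 667 nm fluorescence with signal-to-noise of each printed compound spot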
[10] = binders of probe aHhip on microarray, primary screen, stem cell growth factor project, biochemical, small-molecule microarray, fluorescence 635/667 (AID 1087); conditions: higher = more signal;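 further: score merges spot fluorescence at 667nm with spot signal to noise ratio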
[11] = tested on: PRMT1 (protein arginine N-methyltransferase 1); assay: PRMT1 binders on small-molecule microarrays, primary screen, biochemical, small-molecule microarray, 635 nm fluorescence (AID 1088); conditions: small-molecule microarray binding, higher = more signal;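 further: binding of Prmt1 protein to compounds spotted on small-molecule microarray slides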
[12] = yeast growth modulation, basal conditions, primary screen, YJM789 clinical isolate, OD600, 24 h (AID 1089);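 further: growth of clinical yeast isolate S. cerevisiae YJM 789 seeded 1000 cells per well; test concentration not given here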; conditions: S. cerevisiae YJM789 growth, higher = more signal, called active from +8 up or from −8 down
[13] = fission yeast growth modulation, primary screen, strain 972, OD600, 24 h, no modulator (AID 1090);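 further: basal condition with compound alone and no growth modifier present; test concentration not given here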; conditions: S. pombe 972 growth, higher = more signal, called active from +8 up or from −8 down
[14] = S. cerevisiae growth modulation with rapamycin, primary screen, strain BY4716, OD600, 96 h (AID 1091); conditions: higher = more signal, called active from +8 up or from −8 down; further: test concentration not given here
[15] = biological target: Torsin-1A-interacting protein 2 (Homo sapiens) (UniProt Q8NFQ8); assay: LULL1 binders on small-molecule microarray, primary screen, cell lysate, human LULL1 lysate, 635/667 nm fluorescence (AID 1092); conditions: hLULL1 lysate binding, 635 nm fluorescence, higher = more signal;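 further: probe is lysate of COS7 cells overexpressing human LULL1; score merges per-feature 667 nm fluorescence with signal-to-noise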
[16] = E. coli growth modulation, two-sided OD650, primary screen, E. coli filamentation project, strain DRC41, 24 h (AID 1093); conditions: OD650, 24 h, higher = more signal, called active from +8 up or from −8 down;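 further: MC1000 strain lacking acrAB efflux and sulA so SOS filamentation is blocked; test concentration not given here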
[17] = small-molecule microarray binders of probe aLefty2, primary screen, biochemical, biotinylated probe, 635/667 nm fluorescence (AID 1094); conditions: higher = more signal;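 further: score merges spot fluorescence near 667 nm with spot signal-to-noise ratio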
[18] = tested on: Noggin (protein binding on small-molecule microarray); assay: Noggin binders on small-molecule microarray, primary screen, biochemical, 635/667 nm fluorescence (AID 1095); conditions: 635 nm fluorescence, higher = more signal;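 further: score merges 667 nm feature fluorescence with signal to noise over triplicate slides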
[19] = biological target: Neurogenic locus notch homolog protein 3 (Homo sapiens) (UniProt Q9UM47); assay: NOTCH3 binders on small-molecule microarray, primary screen, biochemical, 635/667 nm fluorescence (AID 1096); conditions: NOTCH3 binding, 635 nm fluorescence, higher = more signal
Sequence of Neurogenic locus notch homolog protein 3 (Homo sapiens) (Q9UM47 whole entry, looked up): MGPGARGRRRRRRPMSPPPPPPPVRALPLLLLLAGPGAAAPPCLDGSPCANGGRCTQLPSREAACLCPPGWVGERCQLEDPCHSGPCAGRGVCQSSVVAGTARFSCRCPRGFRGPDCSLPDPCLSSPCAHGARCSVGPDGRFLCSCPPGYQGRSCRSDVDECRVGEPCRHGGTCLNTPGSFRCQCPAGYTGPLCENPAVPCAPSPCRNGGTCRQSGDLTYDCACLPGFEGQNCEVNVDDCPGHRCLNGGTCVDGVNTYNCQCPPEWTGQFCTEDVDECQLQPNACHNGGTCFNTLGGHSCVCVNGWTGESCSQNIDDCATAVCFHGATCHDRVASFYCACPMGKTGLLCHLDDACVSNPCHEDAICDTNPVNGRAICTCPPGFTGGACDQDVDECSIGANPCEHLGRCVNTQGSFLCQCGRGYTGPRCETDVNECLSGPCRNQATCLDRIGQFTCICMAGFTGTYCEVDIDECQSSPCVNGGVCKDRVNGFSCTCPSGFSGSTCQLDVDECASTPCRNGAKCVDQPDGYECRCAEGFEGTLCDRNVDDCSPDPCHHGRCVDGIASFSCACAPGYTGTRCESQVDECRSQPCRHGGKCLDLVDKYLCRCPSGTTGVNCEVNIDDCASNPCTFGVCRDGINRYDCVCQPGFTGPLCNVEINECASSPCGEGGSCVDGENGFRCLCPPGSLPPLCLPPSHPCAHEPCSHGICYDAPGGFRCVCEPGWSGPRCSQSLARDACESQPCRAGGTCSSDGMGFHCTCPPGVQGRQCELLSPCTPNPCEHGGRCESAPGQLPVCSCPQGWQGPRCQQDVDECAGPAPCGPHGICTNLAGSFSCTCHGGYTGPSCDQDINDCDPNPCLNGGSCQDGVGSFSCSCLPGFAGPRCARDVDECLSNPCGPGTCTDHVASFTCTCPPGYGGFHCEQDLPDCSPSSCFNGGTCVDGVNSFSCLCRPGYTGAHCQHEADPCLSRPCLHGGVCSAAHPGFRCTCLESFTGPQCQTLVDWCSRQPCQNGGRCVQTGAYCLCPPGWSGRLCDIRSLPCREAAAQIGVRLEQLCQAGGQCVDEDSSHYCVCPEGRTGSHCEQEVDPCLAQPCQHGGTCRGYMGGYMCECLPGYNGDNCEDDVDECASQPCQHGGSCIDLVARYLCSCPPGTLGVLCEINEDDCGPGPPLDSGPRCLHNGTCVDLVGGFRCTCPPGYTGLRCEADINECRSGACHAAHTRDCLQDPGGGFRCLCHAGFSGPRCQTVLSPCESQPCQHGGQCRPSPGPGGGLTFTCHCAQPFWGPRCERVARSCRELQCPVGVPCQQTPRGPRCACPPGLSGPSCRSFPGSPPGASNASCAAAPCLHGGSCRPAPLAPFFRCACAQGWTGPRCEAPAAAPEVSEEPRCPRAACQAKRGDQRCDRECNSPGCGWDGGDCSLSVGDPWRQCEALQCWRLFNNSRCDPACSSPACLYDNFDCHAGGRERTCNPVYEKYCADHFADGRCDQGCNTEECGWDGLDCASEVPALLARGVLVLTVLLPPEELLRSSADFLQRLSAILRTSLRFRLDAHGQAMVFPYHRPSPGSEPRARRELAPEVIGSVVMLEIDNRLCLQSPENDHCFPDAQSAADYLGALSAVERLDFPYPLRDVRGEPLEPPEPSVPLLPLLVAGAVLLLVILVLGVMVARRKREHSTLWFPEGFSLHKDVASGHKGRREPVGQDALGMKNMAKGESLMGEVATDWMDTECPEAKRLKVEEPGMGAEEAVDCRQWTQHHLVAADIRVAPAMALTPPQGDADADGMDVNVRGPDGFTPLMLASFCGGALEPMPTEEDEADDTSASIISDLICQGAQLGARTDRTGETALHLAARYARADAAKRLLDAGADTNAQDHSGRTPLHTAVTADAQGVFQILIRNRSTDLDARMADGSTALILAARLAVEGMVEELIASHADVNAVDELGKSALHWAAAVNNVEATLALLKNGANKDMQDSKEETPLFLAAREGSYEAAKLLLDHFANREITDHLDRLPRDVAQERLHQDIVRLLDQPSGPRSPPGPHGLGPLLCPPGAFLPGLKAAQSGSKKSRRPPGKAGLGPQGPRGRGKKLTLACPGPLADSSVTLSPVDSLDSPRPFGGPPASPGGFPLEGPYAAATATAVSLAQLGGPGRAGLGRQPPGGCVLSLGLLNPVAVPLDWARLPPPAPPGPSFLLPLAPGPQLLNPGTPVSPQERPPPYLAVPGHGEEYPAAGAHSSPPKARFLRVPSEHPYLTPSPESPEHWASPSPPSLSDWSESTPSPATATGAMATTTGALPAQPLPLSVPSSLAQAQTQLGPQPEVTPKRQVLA

[20] = small-molecule microarray binders of probe aEGFR, primary screen, biochemical, biotinylated probe, 635/667 nm fluorescence (AID 1097); conditions: higher = more signal;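 further: probe is a biotinylated anti-EGFR antibody binding compounds printed on slides; score combines fluorescence near 667 nm and signal to noise of each spot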

SMILES	composite z-score [1]	composite z-score [2]	composite z-score [3]	composite z-score [4]	composite z-score [5]	composite z-score [6]	composite z-score [7]	z-score [8]	composite z-score [9]	composite z-score [10]	composite z-score [11]	z-score [12]	z-score [13]	z-score [14]	composite z-score [15]	z-score [16]	composite z-score [17]	composite z-score [18]	composite z-score [19]	composite z-score [20]
O=C1[C@H]2[C@H]3[C@H](O)[C@H](O)CC(=NOCc4ccccc4)[C@H]3CC[C@H]2C(=O)N1Cc1ccc2c(c1)OCO2	-0.537	0.239	-0.172	0.315	0.306	0.273	0.278	0.0017 (inactive)	0.0418	-0.0003	0.437	-0.627 (inactive)	-0.674 (inactive)	-1.53 (inactive)	1.1	1.26 (inactive)	-0.0766	0.273	0.546	0.0102
CO[C@H]1COC(=O)[C@@H]2CCCN2C(=O)CC=C[C@@H](C)[C@H](OC)COC(=O)[C@@H](OCc2ccccc2)C=C[C@@H]1C	-0.466	1.29	-0.175	-0.477	-0.624	-0.233	0.269	-0.0576 (inactive)	0.317	0.176	1.3	0.14 (inactive)	-0.826 (inactive)	0.087 (inactive)	-1.13	0.279 (inactive)	-0.155	1.08	-0.203	0.0564
CCOC(=O)[C@H](Cc1ccccc1)NC(=O)CCC1CC(OC(=O)NCCc2ccc(F)cc2)CC2(CCCC(COC(=O)NCc3ccccc3)O2)O1 (stereo not given in full)	-0.434	-0.0986	-0.0887	0.854	0.679	0.331	0.903	0.292 (inactive)	0.0791	-0.0994	1.56	-0.522 (inactive)	0.653 (inactive)	0.6 (inactive)	0.999	0.413 (inactive)	-0.0965	0.644	1.04	-0.0146
O=C1[C@H]2[C@H]3[C@H](O)[C@H](O)CC(=NO[C@@H]4O[C@H](CO)[C@@H](O)[C@H](O)[C@H]4O)[C@H]3CC[C@H]2C(=O)N1c1cccc(Oc2ccccc2)c1	-0.249	0.128	-0.0867	0.435	0.387	-0.106	0.843	0.0203 (inactive)	-0.278	-0.0024	0.69	-0.513 (inactive)	0.0816 (inactive)	-0.642 (inactive)	0.543	0.563 (inactive)	-0.253	0.329	0.861	-0.0549
CC(C)=CCCC(C)=CCON=C1C[C@@H](O)[C@@H](O)[C@@H]2[C@@H]3C(=O)N(C(C)(C)C)C(=O)[C@@H]3CC[C@H]12	-0.28	-0.0211	0.0122	0.406	0.591	0.0095	0.744	0.132 (inactive)	-0.0538	-0.0994	0.64	0.0423 (inactive)	0.473 (inactive)	-0.656 (inactive)	0.312	0.281 (inactive)	-0.138	0.919	0.539	-0.0466
COC(=O)CC=C[C@@H](C)[C@@H](C=NOCC[C@@H]1C=C[C@H](OC(C)=O)[C@@H](COC(C)=O)O1)NS(=O)(=O)c1ccc(C)cc1	-0.186	1.86	-0.129	-0.371	-0.134	-0.512	-0.123	0.0469 (inactive)	0.153	-0.0296	0.477	0.787 (inactive)	0.466 (inactive)	-0.448 (inactive)	-0.0098	0.545 (inactive)	0.135	0.706	-0.213	0.0511
CO[C@@H]1C=CCC(=O)N[C@@H](C)C(=O)OC[C@@H](OC)[C@H](C)CCCC(=O)OC[C@H]1C	-0.198	2.55	-0.129	0.361	0.0208	-0.677	-0.951	0.313 (inactive)	-0.331	0.176	1.44	-0.465 (inactive)	-0.111 (inactive)	-1.17 (inactive)	-2.13	0.976 (inactive)	-0.153	1.91	-1.04	-0.0485
CCO[C@H](c1cc(OC)cc([N+](=O)[O-])c1OC)[C@H](C)C=CCC(=O)OC	-0.413	0.13	-0.22	-0.0567	-0.3	-0.264	-0.997	0.157 (inactive)	-0.185	-0.479	1.11	-0.57 (inactive)	-1.18 (inactive)	-0.187 (inactive)	-0.746	0.545 (inactive)	-0.233	0.927	0.0565	-0.123
O=C(NN=C1C[C@@H](O)[C@@H](O)[C@@H]2[C@@H]3C(=O)N(C[C@@H]4CCCO4)C(=O)[C@@H]3CC[C@@H]12)OCc1ccccc1	-0.51	2.32	-0.173	-0.522	-0.122	-0.802	0.631	-0.891 (inactive)	-0.0104	-0.0994	1.04	-1.74 (inactive)	-0.199 (inactive)	-0.655 (inactive)	-0.0366	-0.202 (inactive)	-0.27	0.907	0.208	-0.0947
COc1ccc(O[C@H]2C=C[C@@H](c3ccccc3)O[C@@H]2CON=C(C)C)cc1	0.332	-0.0694	0.0333	-0.531	-0.286	0.112	-0.0241	0.359 (inactive)	-0.195	0.107	-0.818	0.278 (inactive)	-2.91 (inactive)	0.0212 (inactive)	-0.222	0.511 (inactive)	0.175	-0.0668	-0.943	0.0102
